# Test results from the supplement of paper PMC8728848.
# Only a selection was taken, and the strongest signals are over-represented in it overall.
# Tests used:
# Assay in all cases: glycan array binding signal (z-score within array); higher = stronger binding
# Conditions in all cases: glycan notation: IUPAC condensed, linker removed; mutation: R343V
# Fuc(a1-2)Gal(b1-4)Glc6S = biological target: Fuc(a1-2)Gal(b1-4)Glc6S
# In short: (§1)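 Glycan array data were curated from 3228 arrays in the Consortium for Functional Glycomics database and kept only where the protein sequence was available. Glycan names were converted to IUPAC-condensed notation, and columns mapping to the same glycan were averaged. The binding signal is a within-array Z-score, averaged across arrays of the same protein sequence at different concentrations or buffers and across linkers. Negative Z-scores can be read as non-binding.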
# [1] = biological target: Fuc(a1-2)Gal(b1-4)GlcNAc(b1-3)Gal(b1-4)GlcNAc
# In short: as §1
# [2] = biological target: Fuc(a1-2)Gal6S(b1-4)Glc6S
# In short: as §1
# [3] = biological target: Fuc(a1-2)[Gal(a1-3)]Gal(b1-4)GlcNAc
# In short: as §1
# [4] = biological target: Fuc(a1-2)[GalNAc(a1-3)]Gal(b1-3)GlcNAc
# In short: as §1
# Fuc(a1-3)GlcNAc = biological target: Fuc(a1-3)GlcNAc
# In short: as §1
# Gal(b1-3)Gal(b1-4)GlcNAc = biological target: Gal(b1-3)Gal(b1-4)GlcNAc
# In short: as §1
# [5] = biological target: Gal(b1-3)GalNAc(b1-4)Gal(b1-4)Glc
# In short: as §1
# [6] = biological target: Gal(b1-3)[Fuc(a1-4)]GlcNAc(b1-3)Gal(b1-4)[Fuc(a1-3)]GlcNAc
# In short: as §1
# [7] = biological target: Gal(b1-3)[Neu5Ac(a2-6)]GlcNAc(b1-6)Gal(b1-4)Glc
# In short: as §1
# [8] = biological target: Gal(b1-4)GlcNAc(b1-6)GalNAc
# In short: as §1
# Gal3S(b1-4)Glc6S = biological target: Gal3S(b1-4)Glc6S
# In short: as §1
# Gal3S6S(b1-4)GlcNAc6S = biological target: Gal3S6S(b1-4)GlcNAc6S
# In short: as §1
# GlcA(b1-6)Gal = biological target: GlcA(b1-6)Gal
# In short: as §1
# [9] = biological target: GlcNAc(b1-2)Man(a1-3)[GlcNAc(b1-2)Man(a1-6)]Man(b1-4)GlcNAc(b1-4)GlcNAc
# In short: as §1
# [10] = biological target: GlcNAc(b1-3)Gal(b1-3)GalNAc
# In short: as §1
# [11] = biological target: GlcNAc(b1-3)[GlcNAc(b1-4)][GlcNAc(b1-6)]GlcNAc
# In short: as §1
# [12] = biological target: GlcNAc(b1-4)Gal(b1-4)GlcNAc
# In short: as §1
# [13] = biological target: GlcNAc(b1-4)[GlcNAc(b1-6)]GalNAc
# In short: as §1
# Kdn(a2-3)Gal(b1-3)GlcNAc = biological target: Kdn(a2-3)Gal(b1-3)GlcNAc
# In short: as §1
# [14] = biological target: Man(a1-2)Man(a1-3)[Man(a1-6)]Man(a1-6)[Man(a1-2)Man(a1-3)]Man(b1-4)GlcNAc(b1-4)GlcNAc
# In short: as §1
# [15] = biological target: Man(a1-3)[Man(a1-6)]Man(a1-6)[Man(a1-2)Man(a1-3)]Man(b1-4)GlcNAc(b1-4)GlcNAc
# In short: as §1
# [16] = biological target: Man(a1-3)[Man(a1-6)]Man(a1-6)[Man(a1-3)]Man(b1-4)GlcNAc(b1-4)GlcNAc
# In short: as §1
# [17] = biological target: Neu5Ac(a2-3)Gal(b1-4)GlcNAc(b1-3)Gal(b1-3)GlcNAc
# In short: as §1
# [18] = biological target: Neu5Ac(a2-6)Gal(b1-4)GlcNAc6S
# In short: as §1
# [19] = biological target: Neu5Ac(a2-8)Neu5Ac(a2-3)Gal(b1-4)Glc
# In short: as §1
# [20] = biological target: Neu5Ac(a2-8)Neu5Ac(a2-8)Neu5Ac(a2-3)Gal(b1-4)Glc
# In short: as §1
binder,measurement,setting,value
Surfactant Protein D (Human); Neck + Carbohydrate Recognition Domain (NCRD) (Homo sapiens) (protein) MLLFLLSALVLLTQPLGYLEAEMKTYSHRTMPSACTLVMCSSVESGLPGRDRDGREGPRGEKGDPGLPGAAGQAGMPGQAGPVGPKGDNGSVGEPGPKGDTGPSGPPGPPGVPGPAGREGALGKQGNIGPQGKPGPKGEAGPKGEVGAPGMQGSAGARGLAGPKGERGVPGERGVPGNTGAAGSAGAMGPQGSPGARGPPGLKGDKGIPGDKGAKGESGLPDVASLRQQVEALQGQVQHLQAAFSQYKKVELFPNGQSVGEKIFKTAQFVKPFTEAQLLCTQAGGQLASPRSAAENAALQQLVVAKNEAAFLSMTDSKTEGKFTYPTGESLVYSNWAPGEPNDDGGSEDCVEIFTNGKWNDVACGEKRLVVCEF,glycan array binding signal (z-score),Fuc(a1-2)Gal(b1-4)Glc6S,-0.514
same,glycan array binding signal (z-score),[1],1.5
same,glycan array binding signal (z-score),[2],-0.304
same,glycan array binding signal (z-score),[3],-0.508
same,glycan array binding signal (z-score),[4],-0.559
same,glycan array binding signal (z-score),Fuc(a1-3)GlcNAc,3.11
same,glycan array binding signal (z-score),Gal(b1-3)Gal(b1-4)GlcNAc,-0.562
same,glycan array binding signal (z-score),[5],-0.463
same,glycan array binding signal (z-score),[6],2.11
same,glycan array binding signal (z-score),[7],-0.498
same,glycan array binding signal (z-score),[8],-0.546
same,glycan array binding signal (z-score),Gal3S(b1-4)Glc6S,-0.317
same,glycan array binding signal (z-score),Gal3S6S(b1-4)GlcNAc6S,-0.189
same,glycan array binding signal (z-score),GlcA(b1-6)Gal,-0.463
same,glycan array binding signal (z-score),[9],3.08
same,glycan array binding signal (z-score),[10],1.72
same,glycan array binding signal (z-score),[11],3.11
same,glycan array binding signal (z-score),[12],3.13
same,glycan array binding signal (z-score),[13],2.16
same,glycan array binding signal (z-score),Kdn(a2-3)Gal(b1-3)GlcNAc,-0.504
same,glycan array binding signal (z-score),[14],2.61
same,glycan array binding signal (z-score),[15],3.01
same,glycan array binding signal (z-score),[16],3.27
same,glycan array binding signal (z-score),[17],-0.489
same,glycan array binding signal (z-score),[18],-0.319
same,glycan array binding signal (z-score),[19],-0.47
same,glycan array binding signal (z-score),[20],-0.49
